Several values for one entry are separate records, joined by “and”; a condition that tells them apart may be missing. Identical values can stand only once. Among all 5,500 compounds or so, about 2,000 (36%) were called active. About 18% were inconclusive and are not listed. No stated cut-off is given here; in the data, active means normalized growth mostly below about 0.91 (no sharp cut-off); inconclusive means no clear call, values can overlap the other calls; inactive means mostly above about 0.92. This is one part of the list.
Assay: chemical genetic growth profiling, strain panel (AID 1159580);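 further: tested at 20 µM; growth read once vehicle control cultures reached saturation at 30 °C; 1 = growth at the plate median or of vehicle wells; lower values mean less growth of the strain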
Settings: S. cerevisiae deletion strains, growth OD
[1] = locus YAL013W, strain DEP1, active compounds read low
[2] = locus YBR229C, strain ROT2, active compounds read low
[3] = locus YCL061C, strain MRC1, active compounds read low
[4] = locus YDL101C, strain DUN1, active compounds read low
[5] = locus YDL134C, strain PPH21, active compounds read low
[6] = locus YEL061C, strain CIN8, active compounds read low
[7] = locus YGR078C, strain PAC10, active compounds read low
[8] = locus YHR030C, strain SLT2, active compounds read low
[9] = locus YJR043C, strain POL32, active compounds read low
[10] = locus YKL190W, strain CNB1, active compounds read low
[11] = locus YLR039C, strain RIC1, active compounds read low
[12] = locus YLR262C, strain YPT6, active compounds read low
[13] = locus YMR307W, strain GAS1, active compounds read low
[14] = locus YNL153C, strain GIM3, active compounds read low
[15] = locus YNL322C, strain KRE1, active compounds read low

Measured: normalized growth

Cc1cc2c(cc1C)CSC(C)(c1ccc(F)cc1)SC2
inactive: [1] 0.994 | [2] 0.994 | [3] 0.993 | [4] 0.968 | [5] 0.997 | locus YDR150W, strain NUM1, active compounds read low 0.903 | [6] 1.02 | [7] 0.979 | [8] 0.952 | locus YHR087W, strain rtc3, active compounds read low 1.01 | [9] 0.982 | locus YJR075W, strain HOC1, active compounds read low 0.978 | [10] 0.992 | [11] 0.953 | locus YLR058C, strain SHM2 (second series), active compounds read low 1 | locus YLR085C, strain ARP6, active compounds read low 1.03 | [12] 0.961 | locus YML094W, strain GIM5, active compounds read low 1.01 | locus YMR219W, strain ESC1, active compounds read low 1.01 | locus YMR263W, strain SAP30, active compounds read low 0.947 | [13] 0.737 | [14] 0.986 | locus YNL298W, strain CLA4 (second series), active compounds read low 0.975 | [15] 1 | locus YNR030W, strain Alg12, active compounds read low 0.978 | locus YPL055C, strain LGE1, active compounds read low 1 | locus YPL241C, strain CIN2, active compounds read low 1.01 | locus YPR135W, strain CTF4, active compounds read low 0.946

COc1ccccc1OCC(O)COC(N)=O (stereo unspecified)
inactive: [1] 0.997 | locus YAL021C, strain ccr4, active compounds read low 0.991 | locus YAL026C, strain drs2, active compounds read low 0.99 | locus YAL030W, strain snc1, active compounds read low 0.996 | locus YBL061C, strain skt5, active compounds read low 0.989 | locus YBR009C, strain hhf1, active compounds read low 0.97 | locus YBR021W, strain FUR4, active compounds read low 1.02 | locus YBR023C, strain chs3, active compounds read low 0.966 | locus YBR171W, strain sec66, active compounds read low 0.981 | [2] 1 | locus YBR231C, strain swc5, active compounds read low 0.992 | locus YBR279W, strain paf1, active compounds read low 0.976 | locus YCL011C, strain gbp2, active compounds read low 0.979 | locus YCL016C, strain dcc1, active compounds read low 0.962 | locus YCL029C, strain bik1, active compounds read low 0.997 | [3] 0.973 | locus YCL069W, strain vba3, active compounds read low 0.996 | locus YCR088W, strain abp1, active compounds read low 0.985 | locus YDL005C, strain med2, active compounds read low 0.987 | locus YDL035C, strain GPR1, active compounds read low 1 | locus YDL040C, strain nat1, active compounds read low 0.992 | locus YDL074C, strain BRE1, active compounds read low 0.995 | [4] 0.997 | [5] 1.01 | locus YDL185W, strain tfp1, active compounds read low 0.957 | locus YDL192W, strain arf1, active compounds read low 0.977 | locus YDR001C, strain nth1, active compounds read low 0.991 | locus YDR069C, strain doa4, active compounds read low 0.996 | locus YDR101C, strain arx1, active compounds read low 1.04 | locus YDR137W, strain rgp1, active compounds read low 0.965 | locus YDR159W, strain sac3, active compounds read low 1.01 | locus YDR162C, strain NBP2, active compounds read low 1 | locus YDR195W, strain ref2 1.01 | locus YDR297W, strain sur2, active compounds read low 0.996 | locus YDR318W, strain mcm21, active compounds read low 0.993 | locus YDR334W, strain swr1, active compounds read low 0.978 | locus YDR335W, strain msn5, active compounds read low 0.993 | locus YDR388W, active compounds read low 1 | locus YDR392W, strain spt3, active compounds read low 0.918 | locus YDR502C, strain sam2, active compounds read low 0.997 | locus YEL003W, strain gim4, active compounds read low 1 | locus YEL037C, strain rad23, active compounds read low 0.985 | locus YEL061C, strain CIN8 (second series), active compounds read low 0.984 | [6] 0.98 | locus YER015W, strain faa2, active compounds read low 0.974 | locus YER016W, strain bim1, active compounds read low 1.02 | locus YER110C, active compounds read low 0.983 | locus YER111C, strain swi4, active compounds read low 0.981 | locus YER155C, strain BEM2 (second series), active compounds read low 1 | locus YER155C, strain BEM2, active compounds read low 0.993 | locus YER167W, strain BCK2, active compounds read low 0.99 | locus YFR010W, strain ubp6, active compounds read low 0.987 | locus YGL078C, strain dbp3, active compounds read low 0.984 | locus YGL086W, strain mad1, active compounds read low 1.02 | locus YGL167C, strain pmr1, active compounds read low 0.983 | locus YGL173C, strain kem1, active compounds read low 0.992 | locus YGL227W, strain vid30, active compounds read low 0.988 | locus YGL240W, strain doc1, active compounds read low 1.02 | locus YGL248W, strain PDE1, active compounds read low 0.999 | locus YGL253W, strain hxk2, active compounds read low 0.985 | [7] 1 | locus YGR135W, strain pre9, active compounds read low 0.961 | locus YGR229C, strain SMI1, active compounds read low 1 | locus YGR252W, strain gcn5, active compounds read low 0.988 | locus YHR013C, strain ard1, active compounds read low 0.952 | locus YHR027C, strain rpn1, active compounds read low 1 | [8] 0.996 and 1.06 | locus YHR079C, strain IRE1 (second series), active compounds read low 0.991 | locus YHR079C, strain IRE1, active compounds read low 1.05 | locus YHR094C, strain hxt1, active compounds read low 1 | locus YHR129C, strain ARP1, active compounds read low 1 | locus YHR142W, strain chs7, active compounds read low 0.965 | locus YHR200W, strain rpn10, active compounds read low 0.985 | locus YIL066C, strain RNR3, active compounds read low 1 | locus YIL073C, strain SPO22, active compounds read low 0.94 | locus YIL125W, strain kgd1, active compounds read low 0.999 | locus YIR030C, strain dcg1, active compounds read low 0.985 | locus YJL092W, strain hpr5, active compounds read low 0.984 | locus YJL095W, strain BCK1 (second series), active compounds read low 0.991 | locus YJL095W, strain BCK1, active compounds read low 0.991 and 1.03 | locus YJL115W, strain asf1, active compounds read low 0.975 | locus YJL129C, strain trk1, active compounds read low 0.972 | locus YJL134W, strain LCB3, active compounds read low 0.99 | locus YJL154C, strain vps35, active compounds read low 0.992 | locus YJL164C, strain tpk1, active compounds read low 0.97 | locus YJL166W, strain qcr8, active compounds read low 0.96 | locus YJL168C, strain set2, active compounds read low 1 | locus YJL187C, strain SWE1 (second series), active compounds read low 1 | locus YJL187C, strain SWE1, active compounds read low 0.99 | [9] 1.02 | locus YJR066W, strain TOR1, active compounds read low 0.984 | locus YKL009W, strain mrt4, active compounds read low 0.973 | locus YKL068W, active compounds read low 0.989 | locus YKL085W, strain MDH1 (second series), active compounds read low 0.982 | locus YKL085W, strain MDH1, active compounds read low 0.982 | locus YKL160W, strain elf1, active compounds read low 0.965 | [10] 0.976 | locus YKR001C, strain vps1, active compounds read low 1 | locus YKR026C, strain gcn3, active compounds read low 0.992 | locus YKR091W, strain srl3, active compounds read low 0.981 | locus YLL001W, strain dnm1, active compounds read low 0.968 | locus YLL026W, active compounds read low 0.995 | locus YLL041C, strain sdh2, active compounds read low 0.998 | locus YLR027C, strain aat2, active compounds read low 0.997 | [11] 0.941 | locus YLR058C, strain SHM2, active compounds read low 0.999 | locus YLR102C, strain apc9, active compounds read low 0.991 | locus YLR113W, strain HOG1, active compounds read low 1.02 | locus YLR221C, strain rsa3, active compounds read low 0.965 | locus YLR258W, strain gsy2, active compounds read low 0.974 | locus YLR262C, strain YPT6 (second series), active compounds read low 0.966 | [12] 0.985 | locus YLR268W, strain sec22, active compounds read low 0.99 | locus YLR320W, strain mms22, active compounds read low 0.964 | locus YLR330W, strain CHS5, active compounds read low 0.991 | locus YLR342W, strain FKS1 (second series), active compounds read low 1.01 | locus YLR342W, strain FKS1, active compounds read low 0.981 | locus YLR357W, strain rsc2, active compounds read low 0.963 | locus YLR370C, strain arc18, active compounds read low 0.987 | locus YLR371W, strain rom2, active compounds read low 1 | locus YLR384C, strain iki3, active compounds read low 0.979 | locus YLR418C, strain cdc73, active compounds read low 0.988 | locus YML016C, strain PPZ1, active compounds read low 1 | locus YML032C, strain rad52, active compounds read low 1 | locus YML120C, strain ndi1, active compounds read low 0.958 | locus YML124C, strain tub3, active compounds read low 0.988 | locus YMR058W, strain fet3, active compounds read low 0.991 | locus YMR078C, strain ctf18, active compounds read low 0.986 | locus YMR125W, strain sto1, active compounds read low 0.971 | locus YMR129W, active compounds read low 0.988 | locus YMR205C, strain PFK2, active compounds read low 0.964 | locus YMR223W, strain ubp8, active compounds read low 0.964 | locus YMR231W, strain pep5, active compounds read low 0.983 | [13] 1.02 | locus YNL067W, strain RPL9B, active compounds read low 0.986 | locus YNL071W, strain lat1, active compounds read low 0.982 | locus YNL128W, strain TEP1, active compounds read low 0.977 | [14] 1.01 | locus YNL183C, strain NPR1, active compounds read low 0.976 | locus YNL209W, strain ssb2, active compounds read low 0.984 | locus YNL233W, strain BNI4, active compounds read low 0.995 | locus YNL248C, strain rpa49, active compounds read low 0.985 | locus YNL250W, strain rad50, active compounds read low 0.967 | locus YNL271C, strain bni1, active compounds read low 0.977 | locus YNL298W, strain CLA4, active compounds read low 0.99 | locus YNL307C, strain MCK1, active compounds read low 0.999 | locus YNL322C, strain KRE1 (second series), active compounds read low 0.987 | [15] 0.997 | locus YNR049C, strain mso1, active compounds read low 0.99 | locus YNR052C, strain pop2, active compounds read low 0.992 | locus YOL006C, strain TOP1, active compounds read low 1.01 | locus YOL012C, strain htz1 0.742 | locus YOL147C, strain pex11, active compounds read low 0.987 | locus YOR001W, strain rrp6, active compounds read low 1.01 | locus YOR061W, strain CKA2, active compounds read low 1 | locus YOR069W, strain VPS5, active compounds read low 0.992 | locus YOR070C, strain gyp1, active compounds read low 0.988 | locus YOR080W, strain dia2, active compounds read low 0.987 | locus YOR083W, strain WHI5, active compounds read low 0.954 | locus YOR106W, strain vam3, active compounds read low 0.955 | locus YOR136W, strain idh2, active compounds read low 0.989 | locus YOR144C, strain elg1, active compounds read low 0.997 | locus YOR184W, strain ser1, active compounds read low 0.989 | locus YOR231W, strain MKK1, active compounds read low 1.04 | locus YOR265W, strain rbl2, active compounds read low 0.992 | locus YOR270C, strain vph1, active compounds read low 0.972 | locus YOR290C, strain snf2, active compounds read low 0.886 | locus YOR316C, strain cot1, active compounds read low 0.984 | locus YPL051W, strain arl3, active compounds read low 1.01 | locus YPL078C, strain atp4, active compounds read low 0.97 | locus YPL106C, strain sse1, active compounds read low 0.978 | locus YPL240C, strain hsp82, active compounds read low 0.996 | locus YPL256C, strain CLN2, active compounds read low 1.06 | locus YPR119W, strain clb2, active compounds read low 0.991 | locus YPR141C, strain kar3, active compounds read low 0.966 | locus YPR163C, strain tif3, active compounds read low 0.988 | locus YPR167C, strain met16, active compounds read low 0.995 | strain wtn01, active compounds read low 0.991

— PubChem BioAssay AID1159580 (chemical genetic matrix, 2015)
